Only some compounds are listed: those with a hit (about 5.9% of all), similar ones and a draw of the others.
TGFb inhibitor: blocks TGF-b signaling | HepG2 CAGA-GFP TGF-b/SMAD3 reporter, GFP fluorescence, 18 h; TGF-beta stimulated, 500 pg/mL final | Potency, µM (series often up to 46.1 µM), inactives show at the top dose activity, negative = inhibition, usual class: inhibitors | 410,000 tested, 1.2% active; note: % is set by controls: 0 for no effect and ±100 for the full control effect; nearly all actives have a fitted effect of over 65% in size
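Using HEPG2 CAGA-GFP reporter cells at 1000 cells/well, we pinned test compounds, stimulated with recombinant TGF-beta (500 pg/mL final) and measured total well GFP after 18 h.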
ATXN2 expr inh: reduces ATXN2 reporter expression in HEK-293 cells. HEK-293 ATXN2-luciferase reporter, luminescence, 24 h. Potency, µM (highest dose often 57 µM), without a hit: top-dose activity change, negative = inhibition, usual class: inhibitors. 360,000 tested, 0.72% active. AID 1745845; note: % is set by controls: 0 for no effect and ±100 for the full control effect; nearly all actives have a fitted effect of over 55% in size
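ATXN2-luciferase reporter cells (luciferase flanked by upstream and downstream ATXN2 gene portions) were treated 24 h at 37 °C with compounds at up to 57 uM. SteadyGlo luminescence gave expression; GF-AFC fluorescence gave viability.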
KB-3-1 tox: kills parental KB-3-1 adenocarcinoma cells; Potency, µM (highest dose often 46.1 µM), hits mostly cytotoxic; KB-3-1 viability, CellTiter-Glo ATP luminescence, 72 h; 400,000 tested, 1.4% active; note: % is set by controls: 0 for no effect and ±100 for the full control effect; nearly all actives have a fitted effect of over 60% in size
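72 h, 37 °C compound treatment of KB-3-1 parental cells; CellTiter-Glo added, 10 min, luminescence read. Data corrected against DMSO-only plates and normalized before curve fitting.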
ATXN viability: reduces viability in counter-screen for ATXN expression inhibitors. S2 cells (HEK-293 line with an ATXN2-luciferase reporter) viability, CellTiter-Fluor protease fluorescence, 24 h. Potency, µM (top dose mostly 56.7 µM), actives largely listed as cytotoxic. 400,000 tested, 0.49% active. AID 651635; note: nearly all actives have a fitted effect of over 40% in size
KB-V1 MDR tox: kills drug-selected multidrug resistant KB-V1 cells. KB-V1 MDR cells viability, CellTiter-Glo, 72 h. Potency, µM (series often up to 46.1 µM), most hits filed as cytotoxic. 400,000 tested, 3.4% active. AID 1347076; note: % is set by controls: 0 for no effect and ±100 for the full control effect; nearly all actives have a fitted effect of over 60% in size
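Following 72 h at 37 degrees C with compound, KB-V1 cell viability was read by CellTiter-Glo luminescence, medium being phenol-red-free DMEM plus 10% FBS; concentration-response parameters came from normalized, curve-fitted qHTS data.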
HepG2 viability: kills HepG2 cells in TGF-b inhibitor counter-screen; HepG2 CAGA-GFP viability, ATP luminescence, 18 h; Potency, µM (top dose mostly 46.1 µM), without a hit: top-dose activity change, negative = cytotoxicity, actives largely listed as cytotoxic; 410,000 tested, 0.76% active
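HepG2 CAGA-GFP cells (1000/well, DMEM with 1% FBS) received compound, then TGF-beta at 500 pg/mL final, and were incubated 18 hours at 37 degrees C. Viability was read by CellTiter-Glo luminescence. Media-only wells were set as complete cell-killing and DMSO as no toxicity.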
An asterisk follows results filed as active; i = inactive; ? = inconclusive; / = no result shown; ! = not active in a repeat. Calls come from the whole dose curve; as a rule, active = well fitted curve in the direction sought with a large enough effect; inconclusive = small, poorly fitted or top-dose-only effect, or another doubt; inactive = no such curve, though single readings can be large; an effect the other way counts as inactive or inconclusive. Potency is the fitted concentration of half-maximal effect.

SMILES	TGFb inhibitor	ATXN2 expr inh	KB-3-1 tox	ATXN viability	KB-V1 MDR tox	HepG2 viability
Cc1cc(C)c(S(=O)(=O)/N=C2\C=C(Nc3ccc(C(=O)O)cc3)C(=O)c3ccccc32)c(C)c1	?	28µM*	?	?	i	16µM*
CCOc1ccc2nc3cc(N)ccc3c(N)c2c1	/	13µM*	/	?	/	/
Cc1cc2c(cc1S(=O)(=O)Nc1ccc(C(C)C)cc1)OCCN2C	?	-7%	i	i	i	-32%
COc1c(Cl)cnn(-c2ccccc2)c1=O	-13%	-7%	i	i	?	0%
CN1/C(=C\C(=O)CSc2nnc(N)s2)C(C)(C)c2ccccc21	0%	-25%	i	?	i	-14%
COc1ccc(NC(=O)C23CC4CC(C2)CC(c2ccc(C)cc2)(C4)C3)cc1	-16%	-22%	i	i	?	-32%
O=C(Nc1ccc(F)c(Cl)c1)C1CCCC1	0%	-27%	i	i	i	10µM*
COc1ccc(-c2cc(C3CCN(Cc4cccc(C(F)(F)F)c4)CC3)[nH]n2)cc1	?	?	?	i	?	13µM*
CCn1c(-c2cccc(OC)c2)nc2cc(NC(C)=O)cc(C(=O)N3CCCC(C(C)=O)C3)c21 (stereo not given)	/	/	/	i	/	/
O=C(c1cnc(N2CCOCC2)c2ccccc12)N1CCN(c2ccccc2F)CC1	?	/	i	/	i	-35%
COc1cc(NC(=O)c2sc3nc4n(c(=O)c3c2C)CCCCC4)cc(OC)c1OC	-15%	/	i	/	i	-22%
CCOC(=O)c1sc(NC(=O)c2cc(-c3ccccc3C)nc3ccccc23)c(C#N)c1C	?	0%	8.2µM*	?	?	-31%
O=C(CNC(=O)C1CCCCC1)Nc1ccccc1Cl	-3%	-2%	i	i	i	2%
O=S(=O)(c1ccc2c(c1)CCCC2)N1CCN(c2nc(-c3ccccc3)nc3ccccc23)CC1	5%	/	i	/	i	4%
Cc1ccc(S(=O)(=O)Nc2nc3ccccc3nc2Nc2cccc(S(=O)(=O)N3CCCC3)c2)cc1	43%	?	?	?	?	-42%
O=C(C[n+]1cccc(C(=O)Nc2ccccc2)c1)c1ccccc1	/	9%	i	i	i	/
COC(=O)c1cc(=O)n(Cc2cccs2)c(=Nc2ccc(F)cc2)s1	?	21µM*	?	27µM*	i	-73%
COC(=O)c1c(C)oc2ccc(N(C(=O)c3ccncc3)S(=O)(=O)c3ccccc3)cc12	-17%	-26%	?	?	i	-1%
CCN(CC)c1ccc(NC(=O)CSc2nc(C3CC3)nc3ccccc23)cc1C	-3%	-17%	4.6µM*	i	6.5µM*	-3%
Cc1ccc(NC(=O)C(c2ccccc2)N2CCN(CC(=O)NC3CC3)CC2)cc1Cl (stereo not given)	-29%	-28%	i	i	i	-14%
C/C(=N\NC(=O)C(=O)Nc1cccc(Cl)c1C)c1ccncc1	3%	1%	i	?	21µM*	-22%
CCOC(=O)N1CCN(S(=O)(=O)c2ccc(F)c(C(=O)Nc3cccc(Cl)c3C)c2)CC1	-27%	-29%	i	i	3.3µM*	-17%
Cc1ccnc(SCCn2c(N3CCCCC3)nc3c2c(=O)n(C)c(=O)n3C)n1	-9%	5%	i	?	18µM*	-2%
S=C1NCCc2ccc(Cl)cc2C1c1ccccc1Cl (stereo not given)	-9%	-21%	i	i	i	5%
CN1CCN(c2nn3c(=O)c4ccccc4nc3s2)CC1	/	/	i	/	i	/
COc1ccc2nc(SCC(=O)N(C)C3CCCCC3)c(C#N)cc2c1	?	-5%	i	i	15µM*	-4%
Cc1ccc(NC(=O)CSc2nc(-c3ccco3)cc(C(F)(F)F)n2)cc1C	-19%	-2%	4.1µM*!	i	4.1µM*	-33%

Source: PubChem BioAssay (National Center for Advancing Translational Sciences (NCATS))
